The source made the active and inactive calls. How the calls were made is not given here.
Test system: Aerobactin synthetase IucA (Klebsiella pneumoniae hvKP1)
Test: IucA enzyme inhibition, primary screen, biochemical, Spectrum library (AID 1346200);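 further: 100% = wells without compound and 0% = wells lacking enzyme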
Settings: malachite green pyrophosphate, A620, at 8 µM, active compounds read low

Compound	activity remaining
COc1cc2c(cc1OC)C(=O)OC2	110% (inactive)
C=C1CC[C@H](O)C/C1=C/C=C1\CCCC2(C)C1CCC2C(C)CCCC(C)C (stereo partly drawn)	113% (inactive)
CC(=O)O[C@H]1C[C@@H](OC(C)=O)C(C)(C)C2C[C@@H](OC(C)=O)[C@]3(C)C(CC[C@@]4(C)[C@H](c5ccoc5)OC(=O)[C@H]5O[C@]543)[C@]21C (stereo partly drawn)	103% (inactive)
Oc1cc(O)c2c(c1)O[C@H](c1ccc(O)c(O)c1)[C@H](O)C2	99.8% (inactive)
c1ccc2c(c1)CN1CCCC1=N2	99.8% (inactive)
CC1(C)C(=O)C=C[C@@]2(C)C1CC(=O)[C@@]1(C)C3=CC(=O)O[C@@H](c4ccoc4)[C@]3(C)CCC12 (stereo partly drawn)	107% (inactive)
C/C=C\C1=C(C(=O)O)N2C(=O)C(NC(=O)C(N)c3ccc(O)cc3)C2SC1 (stereo not drawn)	115% (inactive)
CN(C)C(=O)Nc1ccc(Cl)c(Cl)c1	109% (inactive)
